This passage reports binding signal results from paper PMC7862700, “An all-to-all approach to the identification of sequence-specific readers for epigenetic DNA modifications on cytosine”.

Holding throughout (experiment): DAPPL (digital affinity profiling via proximity ligation, sequencing); 10 mM Tris-HCl pH 7.5, 50 mM NaCl, 1 mM DTT, 4% glycerol, room temperature, 30 min; GST-TFs on glutathione beads, 16-mer random dsDNA library, 0.1% formaldehyde crosslink after washing; high values mean tight binding
Details in all cases: protein: recombinant; tags: N-terminal GST; dsDNA, one strand shown

One assay concerns the target T1, FLI1 (Homo sapiens, UniProt Q01543 1-452).
T1 sequence: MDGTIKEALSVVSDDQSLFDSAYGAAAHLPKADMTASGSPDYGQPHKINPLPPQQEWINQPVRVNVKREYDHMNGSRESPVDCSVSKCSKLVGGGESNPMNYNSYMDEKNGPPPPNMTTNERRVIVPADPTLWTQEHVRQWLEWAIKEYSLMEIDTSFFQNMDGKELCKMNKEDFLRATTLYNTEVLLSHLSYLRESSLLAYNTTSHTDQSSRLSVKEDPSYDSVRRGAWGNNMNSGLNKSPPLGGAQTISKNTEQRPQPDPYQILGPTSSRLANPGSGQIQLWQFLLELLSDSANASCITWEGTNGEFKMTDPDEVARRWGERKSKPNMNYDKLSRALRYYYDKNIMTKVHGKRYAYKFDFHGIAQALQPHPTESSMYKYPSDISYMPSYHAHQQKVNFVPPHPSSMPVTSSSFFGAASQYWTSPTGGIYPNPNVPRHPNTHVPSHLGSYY
In outline:
(§1)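 A tag-only sample was pooled with DNA-barcoded human transcription factors that had been expressed in yeast as GST fusions and captured on glutathione beads. The pools were incubated for 30 min at room temperature with 200 nmole of a random double-stranded 16-mer DNA library in Tris/NaCl/DTT/glycerol buffer, then washed, crosslinked with 0.1% formaldehyde, proximity-ligated (BsaI/T4 ligase, 1 h, 37 °C), PCR-amplified and sequenced on an Illumina NextSeq500. Binding signal is each hexamer's read frequency for a factor divided by its frequency for the tag-only sample.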

A further assay has as its target T2, ELK1 (Homo sapiens, UniProt P19419 1-428).
T2 sequence: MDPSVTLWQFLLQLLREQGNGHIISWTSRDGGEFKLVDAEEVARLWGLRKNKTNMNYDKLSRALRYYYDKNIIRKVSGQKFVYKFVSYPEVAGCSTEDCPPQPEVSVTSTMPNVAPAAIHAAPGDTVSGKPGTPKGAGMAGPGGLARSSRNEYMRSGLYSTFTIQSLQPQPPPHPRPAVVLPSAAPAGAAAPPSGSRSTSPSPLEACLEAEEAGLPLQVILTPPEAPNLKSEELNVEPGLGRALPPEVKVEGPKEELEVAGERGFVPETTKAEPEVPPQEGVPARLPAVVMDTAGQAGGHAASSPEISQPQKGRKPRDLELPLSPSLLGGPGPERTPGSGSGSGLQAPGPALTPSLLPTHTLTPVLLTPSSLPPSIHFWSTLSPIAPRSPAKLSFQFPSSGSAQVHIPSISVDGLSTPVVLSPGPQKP
Put shortly: as §1

A further assay has as its target T3, GABPA (Homo sapiens, UniProt Q06546 1-454).
T3 sequence: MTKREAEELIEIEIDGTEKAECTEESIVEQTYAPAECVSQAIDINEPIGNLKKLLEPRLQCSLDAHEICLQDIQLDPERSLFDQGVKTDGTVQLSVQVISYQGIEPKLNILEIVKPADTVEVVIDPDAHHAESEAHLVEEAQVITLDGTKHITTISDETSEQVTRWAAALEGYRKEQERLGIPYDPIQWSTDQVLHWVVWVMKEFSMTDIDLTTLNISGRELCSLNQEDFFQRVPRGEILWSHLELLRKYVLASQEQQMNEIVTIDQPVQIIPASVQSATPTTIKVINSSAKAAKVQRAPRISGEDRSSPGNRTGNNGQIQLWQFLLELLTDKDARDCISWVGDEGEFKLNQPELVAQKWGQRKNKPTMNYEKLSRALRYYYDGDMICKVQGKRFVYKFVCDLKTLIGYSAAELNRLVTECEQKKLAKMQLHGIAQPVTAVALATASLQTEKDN
Put shortly: as §1

A further assay addresses T4, ERG (Homo sapiens, UniProt P11308 1-479).
T4 sequence: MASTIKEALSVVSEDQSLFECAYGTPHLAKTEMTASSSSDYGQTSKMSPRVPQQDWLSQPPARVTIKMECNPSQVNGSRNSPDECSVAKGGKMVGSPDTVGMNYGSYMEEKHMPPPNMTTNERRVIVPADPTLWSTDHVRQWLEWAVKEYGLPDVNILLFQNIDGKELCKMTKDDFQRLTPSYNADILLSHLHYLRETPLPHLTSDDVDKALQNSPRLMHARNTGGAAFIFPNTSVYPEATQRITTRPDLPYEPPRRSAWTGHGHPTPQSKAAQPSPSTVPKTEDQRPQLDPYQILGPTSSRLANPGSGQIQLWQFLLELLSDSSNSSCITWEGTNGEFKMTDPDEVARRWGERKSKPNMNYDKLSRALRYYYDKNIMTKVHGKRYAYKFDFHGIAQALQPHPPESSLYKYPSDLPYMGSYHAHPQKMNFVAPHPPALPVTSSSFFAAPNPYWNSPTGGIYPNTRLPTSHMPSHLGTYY
In outline: as §1

For the next assay, the target named is ELF1 (Homo sapiens, UniProt P32519 1-619). Put shortly:
as §1

The target in the next assay is T5, EHF (Homo sapiens, UniProt Q9NZC4 1-300).
T5 sequence: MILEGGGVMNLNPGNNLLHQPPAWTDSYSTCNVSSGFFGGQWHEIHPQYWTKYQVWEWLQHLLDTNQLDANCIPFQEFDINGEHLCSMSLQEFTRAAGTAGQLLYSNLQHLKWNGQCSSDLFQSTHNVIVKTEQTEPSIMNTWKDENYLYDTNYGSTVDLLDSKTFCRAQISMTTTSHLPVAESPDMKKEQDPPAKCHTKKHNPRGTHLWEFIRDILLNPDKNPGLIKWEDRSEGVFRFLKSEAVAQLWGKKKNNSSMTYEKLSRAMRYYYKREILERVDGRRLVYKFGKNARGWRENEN
In outline:
as §1

The target in the next assay is SPI1 (Homo sapiens, UniProt P17947 1-270). In outline:
as §1

In the next assay the target is SPIB (Homo sapiens, UniProt Q01892 1-262). In outline:
as §1

For the next assay, the target named is T6, ELK3 (Homo sapiens, UniProt P41970 1-407).
T6 sequence: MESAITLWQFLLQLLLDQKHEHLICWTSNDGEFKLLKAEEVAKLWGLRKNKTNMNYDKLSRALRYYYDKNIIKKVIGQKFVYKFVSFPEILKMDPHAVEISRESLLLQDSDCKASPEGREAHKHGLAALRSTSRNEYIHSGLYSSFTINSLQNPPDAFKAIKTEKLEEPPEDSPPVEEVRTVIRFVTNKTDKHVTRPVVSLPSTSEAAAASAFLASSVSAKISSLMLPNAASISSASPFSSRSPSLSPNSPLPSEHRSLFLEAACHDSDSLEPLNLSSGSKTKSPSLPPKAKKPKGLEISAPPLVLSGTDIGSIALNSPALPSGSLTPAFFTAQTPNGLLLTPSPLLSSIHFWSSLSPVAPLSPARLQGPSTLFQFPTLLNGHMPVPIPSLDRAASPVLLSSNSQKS
Put shortly:
as §1

Another assay has as its target T7, FEV (Homo sapiens, UniProt Q99581 1-238).
T7 sequence: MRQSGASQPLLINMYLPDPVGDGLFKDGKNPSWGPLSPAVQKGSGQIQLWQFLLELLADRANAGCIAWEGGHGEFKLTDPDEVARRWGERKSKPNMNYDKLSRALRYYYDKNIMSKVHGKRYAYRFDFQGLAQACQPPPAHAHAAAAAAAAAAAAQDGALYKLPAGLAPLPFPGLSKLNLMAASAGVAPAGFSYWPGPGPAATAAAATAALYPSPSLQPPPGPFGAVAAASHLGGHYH
Put shortly: as §1

For another assay, the target named is ETV5 (Homo sapiens, UniProt P41161 1-510). In outline: as §1
The target of a further assay is T8, SPIC (Homo sapiens, UniProt Q8N5J4 1-248).
T8 sequence: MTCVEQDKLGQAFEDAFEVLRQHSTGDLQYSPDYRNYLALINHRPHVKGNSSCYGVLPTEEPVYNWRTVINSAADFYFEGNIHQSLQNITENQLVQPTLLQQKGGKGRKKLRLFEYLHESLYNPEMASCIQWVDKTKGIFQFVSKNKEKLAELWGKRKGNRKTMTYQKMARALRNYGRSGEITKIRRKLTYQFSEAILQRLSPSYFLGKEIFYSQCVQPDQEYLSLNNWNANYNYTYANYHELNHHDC
Put shortly:
as §1

In another assay the target is ELF4 (Homo sapiens, UniProt Q99607 1-663). Put shortly: as §1
For another assay, the target named is T9, ELK4 (Homo sapiens, UniProt P28324-2 1-405).
T9 sequence: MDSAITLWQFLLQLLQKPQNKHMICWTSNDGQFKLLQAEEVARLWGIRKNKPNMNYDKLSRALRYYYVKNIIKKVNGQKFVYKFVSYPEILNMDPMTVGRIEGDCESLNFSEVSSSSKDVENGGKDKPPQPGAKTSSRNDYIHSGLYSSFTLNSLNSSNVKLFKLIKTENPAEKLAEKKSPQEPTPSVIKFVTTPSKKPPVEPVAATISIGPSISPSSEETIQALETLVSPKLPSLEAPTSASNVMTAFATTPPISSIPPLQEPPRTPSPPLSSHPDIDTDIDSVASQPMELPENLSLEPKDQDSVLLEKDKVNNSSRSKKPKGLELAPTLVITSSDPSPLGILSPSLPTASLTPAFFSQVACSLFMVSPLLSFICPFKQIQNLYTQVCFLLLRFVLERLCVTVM
In outline:
as §1

In the next assay the target is T10, ETV2 (Homo sapiens, UniProt O00321 1-342).
T10 sequence: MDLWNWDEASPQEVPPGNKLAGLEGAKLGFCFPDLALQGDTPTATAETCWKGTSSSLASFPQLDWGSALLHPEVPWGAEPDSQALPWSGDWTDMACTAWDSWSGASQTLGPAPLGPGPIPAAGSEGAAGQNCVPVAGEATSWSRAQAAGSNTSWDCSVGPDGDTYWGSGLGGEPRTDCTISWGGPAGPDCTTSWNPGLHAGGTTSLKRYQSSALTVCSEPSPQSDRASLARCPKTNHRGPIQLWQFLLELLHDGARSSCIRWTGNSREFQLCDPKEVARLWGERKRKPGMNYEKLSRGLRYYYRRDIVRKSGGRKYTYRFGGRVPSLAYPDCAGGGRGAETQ
Put shortly:
as §1

For the next assay, the target named is T11, ELF3 (Homo sapiens, UniProt P78545 1-371).
T11 sequence: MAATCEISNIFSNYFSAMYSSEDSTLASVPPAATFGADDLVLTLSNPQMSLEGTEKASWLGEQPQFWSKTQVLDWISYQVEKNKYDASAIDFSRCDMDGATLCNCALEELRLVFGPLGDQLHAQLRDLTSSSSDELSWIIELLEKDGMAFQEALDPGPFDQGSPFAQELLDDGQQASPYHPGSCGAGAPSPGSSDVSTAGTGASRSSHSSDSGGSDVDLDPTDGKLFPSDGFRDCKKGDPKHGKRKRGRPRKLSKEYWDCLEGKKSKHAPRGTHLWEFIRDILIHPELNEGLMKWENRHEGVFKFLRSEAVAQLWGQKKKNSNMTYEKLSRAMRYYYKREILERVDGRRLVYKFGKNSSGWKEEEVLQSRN
Put shortly: as §1

Another assay has as its target ETV1 (Homo sapiens, UniProt P50549 1-477). In outline: as §1

Chain of ELF1 (P32519 whole entry): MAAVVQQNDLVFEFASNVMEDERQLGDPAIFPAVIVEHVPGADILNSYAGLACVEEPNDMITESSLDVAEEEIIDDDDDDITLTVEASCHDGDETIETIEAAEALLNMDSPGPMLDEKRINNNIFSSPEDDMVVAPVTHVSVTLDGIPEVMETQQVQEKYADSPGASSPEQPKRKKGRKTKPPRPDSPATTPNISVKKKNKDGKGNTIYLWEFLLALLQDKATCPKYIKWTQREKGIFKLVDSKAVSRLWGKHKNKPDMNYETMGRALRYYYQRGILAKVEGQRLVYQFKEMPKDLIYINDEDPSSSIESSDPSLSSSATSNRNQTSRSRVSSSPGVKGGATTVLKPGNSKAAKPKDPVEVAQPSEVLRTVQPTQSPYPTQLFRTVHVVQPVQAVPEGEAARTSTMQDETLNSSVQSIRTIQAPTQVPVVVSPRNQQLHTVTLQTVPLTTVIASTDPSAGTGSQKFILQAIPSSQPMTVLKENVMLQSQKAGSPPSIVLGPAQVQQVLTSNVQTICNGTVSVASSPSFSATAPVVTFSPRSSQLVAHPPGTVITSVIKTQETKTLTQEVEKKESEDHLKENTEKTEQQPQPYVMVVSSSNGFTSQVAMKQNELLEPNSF
Chain of SPIB (Q01892 whole entry): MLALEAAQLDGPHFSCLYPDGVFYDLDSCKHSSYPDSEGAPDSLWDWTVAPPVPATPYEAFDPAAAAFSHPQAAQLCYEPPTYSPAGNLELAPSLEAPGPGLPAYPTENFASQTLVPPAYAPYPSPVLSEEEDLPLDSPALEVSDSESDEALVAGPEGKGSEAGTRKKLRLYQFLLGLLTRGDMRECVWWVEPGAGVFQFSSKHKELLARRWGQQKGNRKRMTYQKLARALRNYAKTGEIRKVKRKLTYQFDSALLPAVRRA
Chain of ELF4 (Q99607 whole entry): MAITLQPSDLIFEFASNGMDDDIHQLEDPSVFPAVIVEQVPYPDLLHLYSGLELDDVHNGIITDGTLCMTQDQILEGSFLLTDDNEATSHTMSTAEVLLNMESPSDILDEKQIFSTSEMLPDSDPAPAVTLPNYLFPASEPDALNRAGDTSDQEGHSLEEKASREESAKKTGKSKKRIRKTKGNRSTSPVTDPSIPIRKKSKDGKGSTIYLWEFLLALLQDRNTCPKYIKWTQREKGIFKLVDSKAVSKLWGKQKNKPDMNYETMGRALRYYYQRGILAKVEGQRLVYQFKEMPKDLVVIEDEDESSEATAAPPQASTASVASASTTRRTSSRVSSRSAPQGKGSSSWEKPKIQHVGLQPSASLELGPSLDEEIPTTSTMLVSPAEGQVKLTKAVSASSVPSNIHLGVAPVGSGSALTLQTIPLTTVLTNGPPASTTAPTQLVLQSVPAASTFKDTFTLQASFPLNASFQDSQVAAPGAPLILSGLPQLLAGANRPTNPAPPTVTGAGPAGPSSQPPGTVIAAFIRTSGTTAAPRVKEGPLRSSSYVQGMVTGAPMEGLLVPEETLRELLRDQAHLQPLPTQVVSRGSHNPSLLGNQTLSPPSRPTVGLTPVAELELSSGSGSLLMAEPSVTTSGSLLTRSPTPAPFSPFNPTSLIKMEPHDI
Chain of ETV1 (P50549 whole entry): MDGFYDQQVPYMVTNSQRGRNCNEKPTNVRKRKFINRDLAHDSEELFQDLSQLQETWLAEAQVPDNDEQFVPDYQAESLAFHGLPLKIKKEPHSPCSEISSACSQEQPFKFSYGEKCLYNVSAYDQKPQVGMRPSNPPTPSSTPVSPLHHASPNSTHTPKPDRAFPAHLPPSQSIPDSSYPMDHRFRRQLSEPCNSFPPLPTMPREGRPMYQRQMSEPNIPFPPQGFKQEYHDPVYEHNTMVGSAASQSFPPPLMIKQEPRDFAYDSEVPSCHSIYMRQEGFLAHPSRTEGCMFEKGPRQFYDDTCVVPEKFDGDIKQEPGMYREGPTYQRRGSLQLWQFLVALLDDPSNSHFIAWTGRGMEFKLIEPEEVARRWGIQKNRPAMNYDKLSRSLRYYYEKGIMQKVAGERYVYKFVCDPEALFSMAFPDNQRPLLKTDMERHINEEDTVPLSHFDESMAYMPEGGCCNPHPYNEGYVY
Chain of ETV5 (P41161 whole entry): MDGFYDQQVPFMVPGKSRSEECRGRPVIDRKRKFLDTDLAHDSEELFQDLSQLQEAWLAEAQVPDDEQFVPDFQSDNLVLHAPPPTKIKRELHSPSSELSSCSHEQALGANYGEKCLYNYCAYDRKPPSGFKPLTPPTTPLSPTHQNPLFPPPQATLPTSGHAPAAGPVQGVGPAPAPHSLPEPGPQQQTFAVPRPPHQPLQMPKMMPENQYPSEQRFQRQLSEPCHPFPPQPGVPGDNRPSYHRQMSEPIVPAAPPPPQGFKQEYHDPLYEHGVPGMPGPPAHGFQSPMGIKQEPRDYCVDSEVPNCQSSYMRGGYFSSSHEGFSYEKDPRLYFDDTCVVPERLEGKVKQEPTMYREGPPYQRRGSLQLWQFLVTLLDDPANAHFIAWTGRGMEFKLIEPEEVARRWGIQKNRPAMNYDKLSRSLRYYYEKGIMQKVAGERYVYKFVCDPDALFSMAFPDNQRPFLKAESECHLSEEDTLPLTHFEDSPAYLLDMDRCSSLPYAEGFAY

On to GTTGCA, for which the binding signal is 1.25 fold enrichment (6-mer frequency, TF over GST control) with FLI1; 1.15 fold enrichment (6-mer frequency, TF over GST control) with ELK1; 1.16 fold enrichment (6-mer frequency, TF over GST control) in the assay with GABPA; 1.01 fold enrichment (6-mer frequency, TF over GST control) with ERG; 1.14 fold enrichment (6-mer frequency, TF over GST control) with ELF1; 1.2 fold enrichment (6-mer frequency, TF over GST control) with EHF. For the same sequence, the binding signal is 1.15 fold enrichment (6-mer frequency, TF over GST control) in the assay with SPI1; 1.1 fold enrichment (6-mer frequency, TF over GST control) with SPIB; 1.25 fold enrichment (6-mer frequency, TF over GST control) with ELK3; 1.11 fold enrichment (6-mer frequency, TF over GST control) with FEV; 1.16 fold enrichment (6-mer frequency, TF over GST control) with ETV5; 1.11 fold enrichment (6-mer frequency, TF over GST control) in the assay with SPIC. The binding signal in the assay with ELF4 is 1.15 fold enrichment (6-mer frequency, TF over GST control); with ELK4, 1.06 fold enrichment (6-mer frequency, TF over GST control); in the assay with ETV2 it was 1.06 fold enrichment (6-mer frequency, TF over GST control); in the assay with ELF3, 1.1 fold enrichment (6-mer frequency, TF over GST control); with ETV1 it was 1.19 fold enrichment (6-mer frequency, TF over GST control).
Turning to CCCATC, the binding signal in the assay with FLI1 was 1.19 fold enrichment (6-mer frequency, TF over GST control); with ELK1 it was 1.18 fold enrichment (6-mer frequency, TF over GST control); in the assay with GABPA, 1.17 fold enrichment (6-mer frequency, TF over GST control); with ERG, 1.11 fold enrichment (6-mer frequency, TF over GST control); with ELF1, 1.12 fold enrichment (6-mer frequency, TF over GST control); in the assay with EHF it was 1.17 fold enrichment (6-mer frequency, TF over GST control). In addition, the binding signal was 1.11 fold enrichment (6-mer frequency, TF over GST control) with SPI1; 1.18 fold enrichment (6-mer frequency, TF over GST control) in the assay with SPIB; 1.21 fold enrichment (6-mer frequency, TF over GST control) in the assay with ELK3; 1.06 fold enrichment (6-mer frequency, TF over GST control) with FEV; 1.16 fold enrichment (6-mer frequency, TF over GST control) with ETV5; 1.27 fold enrichment (6-mer frequency, TF over GST control) with SPIC. The binding signal with ELF4 was 1.17 fold enrichment (6-mer frequency, TF over GST control); in the assay with ELK4, 1.3 fold enrichment (6-mer frequency, TF over GST control); with ETV2, 1.04 fold enrichment (6-mer frequency, TF over GST control); in the assay with ELF3 it was 1.09 fold enrichment (6-mer frequency, TF over GST control); in the assay with ETV1, 1.18 fold enrichment (6-mer frequency, TF over GST control).
